A selection: hits, their analogues and other compounds. The true share with any hit is near 17%.
HepG2 viability: HepG2 cytotoxicity, counter-screen for TGF-b inhibitors | AID 588856 | Potency, µM (doses to about 46.1 µM), inactives show top-dose activity change, negative = cytotoxicity, most hits filed as cytotoxic | HepG2 CAGA-GFP viability, ATP luminescence, 18 h | 0.76% of 410,000 active
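HepG2 CAGA-GFP cells (1000/well, DMEM with 1% FBS) received compound, then TGF-beta at 500 pg/mL final, and were incubated 18 hours at 37 degrees C. Viability was read by CellTiter-Glo luminescence. Media-only wells were set as complete cell-killing and DMSO as no toxicity.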
ATXN viability: viability counter-screen for ATXN expression inhibitors; 0.49% of 400,000 active; Potency, µM (titrated, usually from 56.7 µM), usual class: cytotoxic; S2 cells (HEK-293 line with an ATXN2-luciferase reporter) viability, CellTiter-Fluor protease fluorescence, 24 h; further: nearly all actives have a fitted effect of over 40% in size
TGFb SMAD3 inh: inhibitors of TGF-b signaling; HepG2 CAGA-GFP TGF-b/SMAD3 reporter, GFP fluorescence, 18 h; TGF-beta stimulated, 500 pg/mL final; Potency, µM (highest dose often 46.1 µM), without a hit: at the top dose activity, negative = inhibition, most hits filed as inhibitors; 1.2% of 410,000 active; further: on the % scale 0 is the no-effect control and ±100 the full control effect; nearly all actives have a fitted effect of over 65% in size
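HEPG2 CAGA-GFP reporter cells (1000/well, DMEM with 1% FBS) received compounds, then recombinant TGF-beta at 500 pg/mL final for 18 hours at 37 degrees C. Per-cell GFP summed per well was normalised to unstimulated and stimulated DMSO controls before curve fitting.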
DT40 TDP1 CPT: DT40-hTDP1 cell growth loss with CPT. chicken DT40 Tdp1-/-;hTDP1 cells + 20 nM CPT, ATP luminescence, 48 h. 12% of 420,000 active. Potency, µM (series often up to 46.2 µM), for inactives: at the highest dose activity change, negative = growth inhibition, usual class: inhibitors; further: on the % scale 0 is the no-effect control and ±100 the full control effect; nearly all actives have a fitted effect of over 55% in size
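Chicken DT40 Tdp1-/- cells complemented with human TDP1, 400 cells/well, exposed to compounds plus 20 nM camptothecin for at least 48 h at 37 C; viability read as ATP content by CellTiter-Glo luminescence.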
TDP1 cell noCPT: qHTS for Inhibitors of human tyrosyl-DNA phosphodiesterase 1 (TDP1): qHTS in cells in absence of CPT. DT40 Tdp1-/- hTDP1 cells, no CPT, ATP luminescence, 48 h. Potency, µM (highest dose often 46.2 µM), inactives show top-dose activity change, negative = growth inhibition, hits mostly inhibitors. AID 686978, 2013. 15% of 420,000 active; further: on the % scale 0 is the no-effect control and ±100 the full control effect; nearly all actives have a fitted effect of over 55% in size
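Growth of hTDP1-complemented DT40 Tdp1-knockout cells is measured by ATP luminescence after at least 48 hr compound exposure at 37 °C, with DMSO substituting for the 20 nM CPT used in the parallel screen.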
ATXN2 expr inh: inhibitors of ATXN2 expression. HEK-293 ATXN2-luciferase reporter, luminescence, 24 h. 0.72% of 360,000 active. AID 1745845. Potency, µM (top dose mostly 57 µM), without a hit: top-dose activity change, negative = inhibition, most hits filed as inhibitors; further: on the % scale 0 is the no-effect control and ±100 the full control effect; nearly all actives have a fitted effect of over 55% in size
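qHTS (up to 57 uM final) was run with 24 h compound exposure of reporter cells at 37 °C. Each well was multiplexed: SteadyGlo luminescence measured ATXN2-luciferase expression after a fluorogenic Gly-Phe-AFC viability readout (25 uM final).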
* = called active by the depositor; i = inactive; ? = inconclusive; . = no result shown; [ ] = dose if it differs, or a comment. The call rests on the fitted dose curve; in most records, active means well fitted curve in the direction sought with a large enough effect; inconclusive means small, poorly fitted or top-dose-only effect, or another doubt; inactive means no such curve, though single readings can be large; an effect the other way counts as inactive or inconclusive. Potency means the concentration at half of the fitted maximal effect.

SMILES | HepG2 viability | ATXN viability | TGFb SMAD3 inh | DT40 TDP1 CPT | TDP1 cell noCPT | ATXN2 expr inh
CCOC(=O)NC(=O)COC(=O)CNC(=O)c1ccc(OCC)c(OCC)c1 | -20% | i | -19% | 0% | 16% | -27%
O=S(=O)(O)c1cc(I)c(O)c2ncccc12 | . | i | . | 21µM* | 21µM* | -3%
CCOCCOC(=O)c1[nH]c2c(c1C)C(=O)CC(c1ccc(OC)c(OC)c1)C2 (centres undefined) | -6% | i | 0% | ? | 13µM* | -18%
Cc1cccc(NC(=O)CSc2c(C)cnc3c2c(=O)n(C)c(=O)n3C)c1C | 7% | ? | 25% | -5% | ? | -3%
O=C(Cc1ccc([N+](=O)[O-])cc1)OCc1c(F)cccc1Cl | 19% | i | 4% | 2% | 0% | -10%
COc1ccccc1CNC(=O)[C@H](C)N1C(=O)N2CCc3c([nH]c4ccccc34)[C@@]2(C)C1=O | -26% | i | ? | 29µM* | 18µM* | -25%
NC(=O)c1c(N)sc2c1CCCC2 | 12% | i | -1% | -4% | 6% | 5%
CCCCc1c(O)c2cccc3c2n(c1=O)CCC3 | 3% | i | 13% | 8% | -4% | -1%
COc1cc2c(cc1-c1c(C)noc1C)ncc1[nH]c(=O)n([C@H](C)c3ccccn3)c12 | . | . | . | . | . | 194%
CCC(=O)Nc1cccc2cccnc12 | -29% | i | 17% | 12% | 3% | .
O=C(CN1C2=NCCN2c2ccccc21)C12CC3CC(CC(C3)C1)C2 | -7% | ? | 56% | 21µM* | 16µM* | -16%
Cc1ccc(C)c(Cn2nc(-c3ccccc3)ccc2=O)c1 | -16% | ? | 0% | ? | ? | -34%
COC(=O)c1ccc2c(=O)n(CCCCCC(=O)NCc3ccc(OC)cc3)c(=O)[nH]c2c1 | -9% | . | ? | 23µM* | ? | .
CN1CCN(c2ncnc3c2ncn3[C@H]2CN(Cc3ccc(C(=O)O)cc3)C[C@@H](CO)O2)CC1 | 1% | i | -3% | 1% | 1% | 3%
CC(C)N(C(=O)Cn1c(Cl)nc2ccccc21)C(C)C | 0% | i | -4% | -12% | -1% | -14%
Cc1nn(C)c(C)c1NC(=O)COc1ccc(Cl)cc1 | -13% | i | ? | 6.5µM* | 2.6µM* | .
CCc1ccc(NC(=S)NC2CCN(Cc3ccccc3)CC2)cc1 | -54% | ? | ? | 7.3µM* | 12µM* | -25%
O=C(C[C@@H]1C/C=C\C[C@@H](Cc2ccc(F)cc2)C(=O)OCCNC1=O)N[C@H](CO)Cc1ccccc1 | 3% | i | 0% | 21µM* | 18µM* | -15%
CCOC(=O)c1nc2cc3n(c(C)c-2c1C)C(C)C(C)=C3C (centres undefined) | -5% | i | 2% | ? | 13µM* | -21%
COc1cccc([C@@H]2Oc3ccc(OC)cc3C(=O)[C@H]2O)c1 | 3% | i | ? | 6.5µM* | 12µM* | 11%
Cc1ccc(S(=O)(=O)/N=C(\Sc2ccccc2)c2ccccc2)cc1 | -8% | ? | -9% | 5.8µM* | 6.5µM* | 20µM*
CS(=O)(=O)Nc1cccc(C2=NN(C(=O)c3ccccc3Cl)C(c3ccccc3O)C2)c1 (centres undefined) | -3% | i | ? | 15µM* | 29µM* | 0%
C/C(=N\NS(=O)(=O)c1ccccc1)c1ccccc1 | 4% | ? | 2% | 0% | 0% | -31%
Cc1csc2nc(CNC(=O)C3CC=CCC3C(=O)O)cn12 (centres undefined) | -13% | i | 0% | 21% | -1% | 10%
CCCc1nc(SCC(=O)NCC2CCCO2)c2c(=O)n(C)c(=O)n(C)c2n1 (centres undefined) | -4% | i | 4% | -8% | 4% | 5%
SMILES | HepG2 viability | ATXN viability | TGFb SMAD3 inh | DT40 TDP1 CPT | TDP1 cell noCPT | ATXN2 expr inh
CCN(CC)CCCN(Cc1cc2cc3c(cc2[nH]c1=O)OCO3)C(=S)Nc1ccc(OC)cc1 | -22% | . | 11% | -28% | 29µM* | -22%
CN1CCC(C(=O)N2CCCC(C(=O)c3ccc4c5c(cccc35)CC4)C2)CC1 (centres undefined) | -9% | i | -3% | ? | 18µM* | .
CCn1c(-c2ccccc2F)nc2cc(NC(C)=O)cc(C(=O)N(C)Cc3ccc4nccnc4c3)c21 | . | ? | . | ? | -20% | .
COC(=O)[C@]12CCCCC=C1N(Cc1ccc(Cl)cc1Cl)C(=O)[C@H](CC(=O)N1CCOCC1)C2 | . | i | . | ? | ? | -9%
O=C(NCc1cccnc1)/C(=C/c1ccc(-c2ccc(Cl)cc2)o1)S(=O)(=O)c1ccccc1 | 4.5µM* | . | ? | 5.2µM* | 7.3µM* | 13µM*
Cc1ccc(N2CCN(C(=O)C3CCN(S(=O)(=O)c4ccc5c(c4)oc(=O)n5C)CC3)CC2C)cc1 (centres undefined) | -14% | i | -6% | 5.8µM* | 3.7µM* | -13%
CC(C)(C)C(=O)CSc1ncnc2c1cnn2Cc1ccccc1 | -12% | i | -1% | -11% | 15µM* | 5%
Cc1nn2c(-c3cccc(NC(=O)c4ccco4)c3)nnc2c2ccccc12 | -38% | i | ? | 21µM* | 21µM* | -17%
O=C1NCCOC(=O)[C@@H](Cc2ccc(F)cc2)C/C=C\C[C@@H]1CC(=O)N(CCO)Cc1ccccc1 | -48% | i | -23% | 18µM* | 21µM* | -9%
O=C(c1cnc2n(c1=O)CCS2)N(C1CCCCC1)C1CCCCC1 | -2% | i | 1% | ? | 23µM* | 1%
Cn1cccc1C(=O)N1CCN(S(=O)(=O)c2ccccc2)CC1 | 11% | i | -1% | 0% | -21% | -6%
Cc1c(F)c(N2CCNC(C)C2)cc2c1c(=O)c(C(=O)O)cn2C1CC1 (centres undefined) | . | i | . | 0% | 4% | 10%
Cc1ccc(CN2CCCn3nc(C(=O)NCc4ccc(OC(C)C)cc4)cc3C2=O)cc1 | -28% | ? | 0% | 18µM* | 16µM* | -12%
COc1ccc(NC(=O)CN(C)C(=O)c2cn(-c3ccccc3)nc2-c2cccs2)cc1 | -39% | i | 0% | ? | 16µM* | 0%
O=C(Cn1c(=O)nc(-c2ccccc2)c2ccccc21)Nc1ccc(Cl)c(C(F)(F)F)c1 | -4% | . | 2% | 7% | 7% | .
Cn1cccc1/C=N/n1c(-c2ccco2)n[nH]c1=S | -1% | i | 5% | 16% | 1% | 5%
Nc1nc(-c2ccccn2)nc(N)c1Cc1ccccc1F | -25% | i | ? | 5.8µM* | 4.6µM* | ?

From PubChem BioAssay
